# Data published in PubChem BioAssay (NCI).
# Compounds without any hit were thinned out: in the full panel of roughly 83,000, 20% have a hit.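 Percent growth is the endpoint: 0 to 100 indicates growth inhibition (40 means 60% inhibition), 0 means no net growth, and negative values indicate cell death.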 A number with no mark means an inactive call. Calls of active or inactive are those of the source.
# Test system: KM12 colon
# Assay: NCI-60 one-dose screen, 48 h (100 = growth as untreated, 0 = no growth, -100 = all killed)
# Settings: 10 µM unless noted
# Description: Growth inhibition of the KM12 human tumor cell line is measured as a screen for anti-cancer activity. Cells are grown in 96 well plates and exposed to the test compound for 48 hours. Compounds are tested at a single concentration, which is 10^-5 M for most compounds. The reported endpoint is percent growth (GI% or GIPRCNT), where numbers from 0 - 100% represent growth inhibition, and numbers from -100% - 0 represent cell death. For example, a value of 40 represents 60% growth inhibition. A value of 0 means no net growth occurred over the course of the experiment. A value of -40 indicates 40% of cells at the beginning of the experiment died by the end of the experiment. A value of -100 means all cells are dead at the end of the experiment.
# NCI-60 Human Tumor Cell Lines Screen was performed using the standard one-dose NCI protocol, which is described in more detail at https://dtp.cancer.gov/discovery_development/nci-60/default.htm.
# Compounds with GIPRCNT values below 10 were considered active. Activity score was based on GIPRCNT using the following formula: […]
# Score is 0 for GIPRCNT values of 100 or above, 50 for GIPRCNT values of 0, and 100 for GIPRCNT values of -100.
row,SMILES,growth
1,O=C(OC1CCCC1)c1ccccc1Cl,105%
2,O=CNCCc1ccccc1,131%
3,C(=C\c1ccncc1)/c1ccncc1,112%
4,CCOC(=O)CNC,107%
5,O=C(OCC1CCCO1)c1ccc([N+](=O)[O-])cc1 (stereo not given),109%
6,S=CN1CCCCC1,98.8%
7,CN=S(=O)(OCCCCCOS(=O)(=NC)c1ccc(C)cc1)c1ccc(C)cc1 (stereo not given),98.2%
8,CC1CCC(C)(C)c2ccccc21 (stereo not given),106%
9,CC(C)c1ncc([N+](=O)[O-])n1C,111%
10,N#Cc1ccc2nc[nH]c2c1,98.5%
11,ClCc1cccc2c(CCl)cccc12,13.7%
12,C=C1C(=O)C2CCC1C2 (stereo not given),96.5%
13,O=C(c1ccc(Cl)cc1)N1CCCCC1,106%
14,CCOC(=O)c1c(C)[nH]c(C)c1C=O,104%
15,N#C/C(=C\NC(=S)N=Nc1c(O)[nH]c2ccccc12)c1nc2ccccc2s1,102%
16,N=C(N)c1nn(C2OC(CO)C(O)C2O)c2nc[nH]c(=O)c12 (stereo not given),-49.4% (active)
17,CCCCCC(=O)OCCC1CCCCC1,101%
18,CSc1nc2[nH]ncc2c(=O)[nH]1,99.9%
19,O=C(Nc1ccccc1)c1ccco1,117%
20,CN(C)c1ccc(O)c2c1CC1CC3C(N(C)C)C(=O)C(C(N)=O)=C(O)C3(O)C(=O)C1=C2O (stereo not given),50%

row,SMILES,growth
1,c1ccc(Nc2ccccn2)nc1,116%
2,CCC(C)C1CCC(O)CC1 (stereo not given),105%
3,Nc1cccc2cccc(O)c12,128%
4,CN1C(=O)NC(c2ccc(Cl)cc2)(c2ccc(Cl)cc2)C1=O,87.9%
5,CC(=O)c1cc(O)ccc1O,116%
6,OC1Cc2ccccc2C1,98.5%
7,CC(C)(C)[Si](C)(C)OCC1OC(n2cnc3c(N)ncnc32)CC1OS(C)(=O)=O (stereo not given),95.7%
8,CCOC(=O)CSCCC#N,105%
9,CC(C)C1CCC(C)C(O)C1 (stereo not given),97.3%
10,O=C(NCCc1ccccc1)/C(=C\c1ccc(Cl)cc1Cl)NC(=O)c1ccccc1,93.4%
11,CCN(C(C)=O)c1ccc([N+](=O)[O-])cc1,103%
12,CC(=O)N=c1ccc2nc3c(cc(N)c4ccccc43)oc-2c1,-59.9% (active)
13,O=C(CCl)Oc1ccc([N+](=O)[O-])cc1,107%
14,C#CC(O)c1ccccc1 (stereo not given),107%
15,c1ccc2[nH]c(Cc3nc4ccccc4[nH]3)nc2c1,97.6%
16,COc1ccc(C(=O)C(=O)c2ccccc2)cc1,102%
17,CC(=O)Nc1ncc(S(=O)(=O)c2ccc([N+](=O)[O-])cc2)s1,116%
18,CCCCCCCCCCC(=O)CCCCCCCCCC,104%
19,COc1cc(C(=O)NC(=S)NCc2ccncc2)cc(OC)c1OC,98%
20,C/C=C/C1OCC(CC)C(CCC)O1 (stereo not given),102%
